Hits are enriched below; roughly 15% of the tested compounds scored in any of these assays.
12-LOX inh = Primary qHTS assay for inhibitors of human arachidonate 12S-lipoxygenase (ALOX12): Round 2. Polyunsaturated fatty acid lipoxygenase ALOX12 (Homo sapiens), P18054. purified 12hLO, xylenol orange hydroperoxide absorbance. Potency, µM (series often up to 108 µM), for the others: at the top dose activity change, negative = inhibition, most hits filed as inhibitors. 1.1% of 580,000 active. AID 1671190, 2021
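Hydroperoxide product was detected by ferrous iron/xylenol orange as the 573 to 405 nm absorbance ratio. Arachidonic acid at 40 uM (final) was turned over for 30 min at room temperature by 150 nM human 12hLO, pH 7.0 Hepes buffer, after 15 min compound preincubation.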
Gal4-VP16 FLuc = VP16 counterscreen qHTS for inhibitors of ROR gamma transcriptional activity | Drosophila S2 Gal4-VP16 UAS-luciferase, luminescence, 20 h | Potency, µM (doses to about 53.6 µM), inactives show at the highest dose activity, negative = inhibition, actives largely listed as inhibitors | 3.5% of 310,000 active | AID 2546, 2010;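 note: Gal4-VP16 expression switched on by copper sulfate through the metallothionein promoter; nearly all actives have a fitted effect of over 50% in size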
RORg inh = qHTS for inhibitors of ROR gamma transcriptional activity | Potency, µM (doses to about 53.6 µM), inactives show at the top dose activity change, negative = inhibition, usual class: inhibitors | Drosophila S2 Gal4-RORgamma UAS-luciferase reporter, 20 h | 5.4% of 310,000 active | Nuclear receptor ROR-gamma (Mus musculus), P51450 | AID 2551, 2010; note: nearly all actives have a fitted effect of over 60% in size
Target sequence (P51450 whole entry, looked up, the tested form may be a part): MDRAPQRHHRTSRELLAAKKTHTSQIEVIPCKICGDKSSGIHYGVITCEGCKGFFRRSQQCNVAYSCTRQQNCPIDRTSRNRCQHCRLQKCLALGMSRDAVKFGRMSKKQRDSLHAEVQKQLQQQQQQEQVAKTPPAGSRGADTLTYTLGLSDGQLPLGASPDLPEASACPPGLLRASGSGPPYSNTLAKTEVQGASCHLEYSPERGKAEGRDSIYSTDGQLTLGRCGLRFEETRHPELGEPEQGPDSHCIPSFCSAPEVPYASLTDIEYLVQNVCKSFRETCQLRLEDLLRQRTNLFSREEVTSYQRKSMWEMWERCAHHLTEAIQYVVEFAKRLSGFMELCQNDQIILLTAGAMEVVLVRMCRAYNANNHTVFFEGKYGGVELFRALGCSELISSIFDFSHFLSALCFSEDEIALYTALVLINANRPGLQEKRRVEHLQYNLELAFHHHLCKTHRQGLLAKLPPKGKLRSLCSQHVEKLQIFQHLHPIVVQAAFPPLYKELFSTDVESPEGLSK
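Drosophila S2 cells stably expressing Gal4-DBD/mouse RORγ fusion under metallothionein promoter plus UAS-luciferase; compound 1 h, then 700 uM CuSO4 induction for 20 h at ambient temperature; inhibition read as reduced luminescence.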
TDP1 cell CPT = qHTS for Inhibitors of human tyrosyl-DNA phosphodiesterase 1 (TDP1): qHTS in cells in presence of CPT; chicken DT40 Tdp1-/-;hTDP1 cells + 20 nM CPT, ATP luminescence, 48 h; AID 686979, 2013; 12% of 420,000 active; Potency, µM (doses to about 46.2 µM), for inactives: top-dose activity change, negative = growth inhibition, actives largely listed as inhibitors; note: nearly all actives have a fitted effect of over 55% in size
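Chicken DT40 Tdp1-/- cells complemented with human TDP1, 400 cells/well, exposed to compounds plus 20 nM camptothecin for at least 48 h at 37 C; viability read as ATP content by CellTiter-Glo luminescence.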
TDP1 cell noCPT = qHTS for Inhibitors of human tyrosyl-DNA phosphodiesterase 1 (TDP1): qHTS in cells in absence of CPT. DT40 Tdp1-/- hTDP1 cells, no CPT, ATP luminescence, 48 h. Potency, µM (titrated, usually from 46.2 µM), for the others: top-dose activity change, negative = growth inhibition, usual class: inhibitors. 15% of 420,000 active; note: nearly all actives have a fitted effect of over 55% in size
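Camptothecin absent (DMSO only). Human TDP1-complemented DT40 knockout cells, 400 cells/well, 37 °C for minimum 48 hr; ATP measured via CellTiter-Glo, 30 min dark incubation, luminescence.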
ELG1 repair inh = qHTS screen for small molecules that inhibit ELG1-dependent DNA repair in human embryonic kidney (HEK293T) cells expressing luciferase-tagged ELG1; HEK293T ELG1-luciferase reporter, luminescence, 16 h; DNA damage induced by 5-fluorouridine; Potency, µM (series often up to 46.1 µM), for inactives: top-dose activity change, negative = inhibition, actives largely listed as inhibitors; 2.3% of 330,000 active; AID 504467, 2011; note: nearly all actives have a fitted effect of over 55% in size
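Reporter activity after DNA damage by 5-fluorouridine is monitored. Compound-treated cells incubate 16 hr at 37 °C, then ONE-Glo is added for 30 min before luminescence reading.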
* = called active by the depositor; [ ] = remark or other dose. Calls come from the whole dose curve; as a rule, active = well fitted curve in the direction sought with a large enough effect; inconclusive = small, poorly fitted or top-dose-only effect, or another doubt; inactive = no such curve, though single readings can be large; an effect the other way counts as inactive or inconclusive. % is set by controls: 0 for no effect and ±100 for the full control effect; potency is the fitted concentration of half-maximal effect.

`COc1ccc(OC)c(-n2c(-c3ccc(F)cc3)cn3c4c(=O)[nH]c(=O)n(C)c4nc23)c1` gave 12-LOX inh -20.7%.
For COc1ccc2c(c1)C(=O)C(=O)N2CC1COc2ccccc2O1 (centres undefined) the results were 12-LOX inh -24.6%, Gal4-VP16 FLuc -7.3%, RORg inh -27.5%, TDP1 cell CPT 1.03µM*, TDP1 cell noCPT 0.581µM* and ELG1 repair inh 0.0%.
For O=C(CSc1ccc(-c2cccc([N+](=O)[O-])c2)nn1)NC1CCCC1 the results were 12-LOX inh 173.6%, Gal4-VP16 FLuc -2.4%, RORg inh 1.78µM*, TDP1 cell CPT 6.0%, TDP1 cell noCPT -26.9% and ELG1 repair inh -3.0%.
`Cc1ccc(-n2ncc3c(Nc4ccc5c(c4)OCCO5)ncnc32)cc1C` gave 12-LOX inh -22.5%, TDP1 cell CPT 20.6µM* and TDP1 cell noCPT 18.4µM*.
COc1ccc(/C=N/NC(=O)CCn2cnc(-c3ccccc3)c2-c2ccccc2)cc1OC was read as 12-LOX inh 0.2%, Gal4-VP16 FLuc 12.6µM*, RORg inh inconclusive, TDP1 cell CPT 5.17µM*, TDP1 cell noCPT 6.51µM* and ELG1 repair inh inconclusive.
For Cc1ccc(-c2csc(C3C(N)=NC(S)=C(C#N)C34CCCCC4)n2)cc1 (centres undefined) the results were 12-LOX inh -12.6%, Gal4-VP16 FLuc inconclusive, RORg inh 5.01µM*, TDP1 cell CPT inconclusive, TDP1 cell noCPT inconclusive and ELG1 repair inh 4.0%.
For COC(=O)C1=C(C)N(Cc2ccccc2)C(=S)N[C@H]1c1ccc(Br)cc1 the results were 12-LOX inh 44.7µM*, Gal4-VP16 FLuc 12.6µM*, RORg inh 3.55µM*, TDP1 cell CPT inconclusive, TDP1 cell noCPT -18.5% and ELG1 repair inh -8.4%.
`CCOC(=O)C1CCN([C@H]2CS(=O)(=O)C[C@@H]2S(=O)(=O)c2ccc(C)cc2)CC1` gave 12-LOX inh -13.4%.
Screening O=C(CS(=O)(=O)c1ccccc1)Nc1nnc(C(F)(F)F)s1 returned 12-LOX inh -23.0%, Gal4-VP16 FLuc 12.5%, RORg inh -37.0%, TDP1 cell CPT -0.2%, TDP1 cell noCPT -18.7% and ELG1 repair inh 0.0%.
Cc1ccc(NC(=O)Cn2c(=O)n(C)c(=O)c3sc(N4CCCC4)nc32)c(Cl)c1 was read as 12-LOX inh -6.0%.
COC(=O)c1ccc(/C=C/c2c(-c3ccsc3)oc3ccc(N4CCOCC4)cc23)cc1 was read as 12-LOX inh inconclusive, Gal4-VP16 FLuc 6.8%, RORg inh 22.5%, TDP1 cell CPT 18.4µM*, TDP1 cell noCPT inconclusive and ELG1 repair inh -2.2%.
`COc1ccc(NC(=O)C[C@H]2C(=O)N(c3ccccc3)C[C@@H]2Cc2ccccc2)cc1` gave 12-LOX inh -8.2%, TDP1 cell CPT -23.5% and TDP1 cell noCPT inconclusive.
Screening CCOc1ccc(CCNC(=O)c2c(C)oc3ncn(CC(C)C)c(=O)c23)cc1OCC returned 12-LOX inh -9.5%, TDP1 cell CPT -27.6% and TDP1 cell noCPT inconclusive.
For CCOC(=O)[C@H]1[C@H]2COc3ccc(Cl)cc3[C@@H]2N2C(=O)c3ccccc3NC(=O)[C@@]12C the results were 12-LOX inh -6.3%, TDP1 cell CPT inconclusive, TDP1 cell noCPT inconclusive and ELG1 repair inh 26.0%.
`CN(Cc1ccccc1)S(=O)(=O)c1ccc(Cl)c(C(=O)NCCCN2CCOCC2)c1` gave 12-LOX inh -7.8%, TDP1 cell CPT -9.2%, TDP1 cell noCPT inconclusive and ELG1 repair inh 28.6%.
For COc1cccc2cc(-c3nnc(-c4ccc(Cl)cc4)o3)c(=O)oc12 the results were 12-LOX inh -10.0%, TDP1 cell CPT inconclusive and TDP1 cell noCPT -3.5%.
For COc1ccc([C@H]2/C=C\CN(C(=O)C3CCCC3)[C@@H](C)C(=O)N2Cc2ccc(F)cc2)cc1 the results were 12-LOX inh -29.7%, TDP1 cell CPT 13µM* and TDP1 cell noCPT 7.31µM*.
`CCN1CCN(CCCNC(=O)c2ccc3nc(Cc4ccccc4)oc3c2)CC1` gave 12-LOX inh -24.5%, TDP1 cell CPT 9.2% and TDP1 cell noCPT 21.7%.
Cc1ccc(C(C)(C)C)cc1S(=O)(=O)Nc1cccc(C(=O)N2CCN(c3ccccn3)CC2)c1 was read as 12-LOX inh -14.8%, TDP1 cell CPT 29.1µM*, TDP1 cell noCPT 16.4µM* and ELG1 repair inh inconclusive.
Screening CCOc1ccc(NC(=O)COC(=O)C2CC2C)cc1 (centres undefined) returned 12-LOX inh 0.8%, TDP1 cell CPT inconclusive, TDP1 cell noCPT 18.4µM* and ELG1 repair inh inconclusive.
Screening Cc1c(-c2ccccc2)oc2c(C(=O)OCC(=O)NCC3CCCCC3)cccc2c1=O returned 12-LOX inh 15.6%.
For Cc1cc(NCc2ccccn2)nc2ccccc12 the results were 12-LOX inh 28.7%, Gal4-VP16 FLuc 16.7%, RORg inh inconclusive, TDP1 cell CPT -15.2%, TDP1 cell noCPT -14.7% and ELG1 repair inh inconclusive.
COC(=O)/C(=C\Nc1ccc(Cl)cc1Cl)NC(=O)c1ccc(Cl)cc1Cl was read as 12-LOX inh -4.2%, Gal4-VP16 FLuc -3.3%, RORg inh -4.0%, TDP1 cell CPT 20.6µM* and TDP1 cell noCPT inconclusive.
`CCCCN1C(=O)[C@@H]2C[C@@H](O)CN2C2(CN(Cc3ccc(F)cc3)C2)C1=O` gave 12-LOX inh 20.8%[176 µM].
Screening O=C(C1=C(OC(=O)c2ccco2)c2ccccc2S(=O)(=O)N1Cc1ccccc1)c1ccccc1 returned 12-LOX inh -1.1%.
CN(Cc1c(C(=O)N/N=C/c2cccc(F)c2)nnn1-c1nonc1N)c1ccccc1 was read as 12-LOX inh -2.3%, Gal4-VP16 FLuc -4.9%, RORg inh -14.6%, TDP1 cell CPT -16.4%, TDP1 cell noCPT inconclusive and ELG1 repair inh 0.0%.
For COc1ccc(/C=N/NC(=O)CCC(=O)Nc2ccccc2)cc1OC the results were 12-LOX inh 5.4%, Gal4-VP16 FLuc 1.2%, RORg inh -18.1%, TDP1 cell CPT -4.1%, TDP1 cell noCPT -22.9% and ELG1 repair inh 8.1%.
CCC(=O)C1CCCN(C(=O)c2ccc3nc(-c4cccc(OC)c4)oc3c2)C1 (centres undefined) was read as 12-LOX inh inconclusive, Gal4-VP16 FLuc 2.3%, RORg inh -13.6%, TDP1 cell CPT inconclusive, TDP1 cell noCPT inconclusive and ELG1 repair inh inconclusive.
